For 45 compounds, inhibition (viability loss, TRAIL sensitization) results are on record in PubChem BioAssay AID624354 (Sanford-Burnham Center for Chemical Genomics, 2012).

Several values for one entry are separate records, joined by “and”; a condition that tells them apart may be missing. Identical values can stand only once. About 3,800 (1.1%) of roughly 360,000 compounds were called active. Many of the other results were omitted from the sample, so actives are more common in it than they were. A number with no mark means an inactive call.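 Rule for the calls: active = compounds causing at least 50% loss of cell viability in the single-dose screen, relative to plate controls; inactive = the rest.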

This assay in a line: TRAIL-exposed caspase-8 expressing cell killing – NB7+C8 cells, ATPlite luminescence, TRAIL sensitizer project, primary screen (AID 624354). As to conditions: at 10 µM, hits give high values. On the technique in general: Cellular ATP, detected with luciferase, serves as a proxy for viable cell number.
On to `c1ccc2[nH]c(-c3nc4ccccc4[nH]3)nc2c1`, for which the inhibition (viability loss, TRAIL sensitization) was 69.4% (active).

On to `Cc1ccc(S(=O)(=O)N(C)C)cc1NC(=O)c1ccc(-n2cncn2)c([N+](=O)[O-])c1`, for which the inhibition (viability loss, TRAIL sensitization) is -6.94%. For the compound `O=C(N/N=C/c1ccccc1O)/C(=C/c1ccccc1)CCO`, the inhibition (viability loss, TRAIL sensitization) was 51.4% (active). For the compound `CC(C)=NN1C(=O)c2ccccc2NC1(C)C`, the inhibition (viability loss, TRAIL sensitization) is 0.317%. The value for `O=C(CN1CCN(S(=O)(=O)c2ccc(Cl)s2)CC1)NCc1ccc(Cl)cc1` was 15.3%; that for `CC(=C/c1ccccc1)/C=N/NC(=O)c1cc(C)oc1C` was 54.5% (active).

For `CN1CCN(c2ccc(NC(=O)c3ccc4c(c3)OCCO4)cc2Cl)CC1`, the inhibition (viability loss, TRAIL sensitization) was 42.3%. The value for `C=CCN(CC=C)S(=O)(=O)c1ccc(C(=O)Nc2nc3c(s2)CCc2ccccc2-3)cc1` was 28.5%; that for `CCOC(=O)C1CCCN(C(=O)c2ccc(N(C)C)cc2)CC1` (stereo not given) was -15.3%; that for `CCOc1ccc(NC(=O)CCCCCN2C(=O)[C@@H]3Cc4ccccc4CN3C2=O)cc1` was 9.4%. The value for `O=C(CP(=O)(c1ccccc1)c1ccccc1)N1CCOCC1` was -4.37%.

For the compound `Cc1ccc([N+](=O)[O-])cc1S(=O)(=O)N1CCCN(C)CC1`, the inhibition (viability loss, TRAIL sensitization) is 1.18%.

Take `CCCCC(=O)Nc1ccc2c(c1)C(=O)NC2=O`: the inhibition (viability loss, TRAIL sensitization) is 8.86%. Turning to `O=C(CC(O)(C(F)(F)F)C(F)(F)F)Nc1ccc(Cl)c(Cl)c1`, the inhibition (viability loss, TRAIL sensitization) is 62.6% (active). As for `O=C(NNc1c2ccccc2nc2ccccc12)c1cc2ccccc2cc1O`, the figure is 11.6%; as for `CCC(CC)c1nnc(NS(=O)(=O)Cc2ccccc2)s1`, -5.15%. As for `CCCCc1cc(=O)oc2cc(C)cc(OCc3nn[nH]n3)c12`, the figure is 10.2%; as for `COc1ccc(C(=O)NC(Cc2ccc(OC(=O)c3ccc(OC)cc3)cc2)C(=O)O)cc1` (stereo not given), 7.3%. The value for `Nc1ccccc1-c1nc2ccncc2[nH]1` was 12.6%. On to `CC1C(=O)N(Cc2ccccc2)c2ccccc2N1C(=O)c1ccccc1` (stereo not given), for which the inhibition (viability loss, TRAIL sensitization) was -0.863%. The value for `Cc1ccc(-c2ccc(CN3C(C(C)C)C(=O)N(Cc4cn(CCC5OCCO5)nn4)CCS3(=O)=O)cc2)cc1` (stereo not given) was -2.12%; that for `CC1CN(C(=O)CCC(=O)NCCCN2CCC(Cc3ccccc3)CC2)c2cc(Cl)ccc2O1` (stereo not given) was 40.8%; that for `Cc1ccc(C(=O)COC(=O)CCN2C(=O)C3C4CCC(C4)C3C2=O)cc1C` (stereo not given) was -8.78%. The value for `O=c1oc2ccccc2cc1-c1cn(-c2ccccc2)c(=S)[nH]1` was 82.7% (active); that for `COc1ccc(/C=N/N=C/c2c[nH]c(=O)c(C#N)c2Nc2ccccc2)cc1` was 19.4%; that for `CC(=O)c1sc(N)nc1C` was -3.29% and -3.98%. As for `COc1ccc(C(O)c2nc(-c3ccc4c(c3)OCO4)cs2)cc1` (stereo not given), the figure is -6.82%; as for `COc1ccc(C(C)NC(=S)NC2CCCCC2)cc1OC` (stereo not given), -10.3%; as for `O=C(CCl)Nc1ccc(Sc2ccc(NC(=O)CCl)cc2)cc1`, 51.1% (active). Consider `Cc1ccc(CN2CC(N3CCC(Cc4ccccc4)CC3)CS2(=O)=O)cc1` (stereo not given), for which the inhibition (viability loss, TRAIL sensitization) is -13.4%. As for `CN(C)CCCn1c(N)c(C#N)c2nc(C#N)c(C#N)nc21`, the figure is -10.7%. Consider `Cn1cc([N+](=O)[O-])c(C(=O)Nc2ccc3c(c2)OCCO3)n1`, for which the inhibition (viability loss, TRAIL sensitization) was 23.6%.

For `COc1cc(SC)ccc1C(=O)Nc1cc(C)ccn1`, the inhibition (viability loss, TRAIL sensitization) is 67.3% (active).

For the compound `CC(C)CCC(C)NC(=O)c1ccc2nccnc2c1` (stereo not given), the inhibition (viability loss, TRAIL sensitization) was 13.2%. As to `CCC(C)C(NC(=O)C1CCC(=O)N1C(=O)OCc1ccccc1)C(=O)NC(C(=O)N1CCCC1C(N)=O)C(C)CC` (stereo not given), the inhibition (viability loss, TRAIL sensitization) was 1.84%. The value for `Cc1ccc(S(=O)(=O)NCC2CCC(C(=O)N3CCOCC3)CC2)cc1` (stereo not given) was -6.3%; that for `CC(C)(C)OC(=O)C[C@H]1C/C=C\C[C@@H](CC(=O)N[C@H](CO)Cc2ccccc2)C(=O)NC[C@@H](c2ccccc2)OC1=O` was -2.43%; that for `CCCNc1c(N)c(=O)c1=O` was -1.54%.

Consider `COc1ccc(N2c3ccccc3CN(Cc3ccccc3)[C@@H](C)[C@H]2Cc2ccc(-c3ccccc3)cc2)cc1`, for which the inhibition (viability loss, TRAIL sensitization) was -5.86%. As to `CC1=NNC(=O)C1CCC(=O)N/N=C\c1cccc(Cl)c1` (stereo not given), the inhibition (viability loss, TRAIL sensitization) is -5.29%.

`COc1ccc(-c2cn3ccc(C)cc3n2)cc1`: the inhibition (viability loss, TRAIL sensitization) is 87.1% (active). As for `Cc1cc(C)cc(OCC(=O)Nc2ccc(N3CCOCC3)cc2N2CCOCC2)c1`, the figure is 6.27%; as for `O=C(CN(C(=O)c1csnn1)c1cccc(F)c1)NCc1ccc(F)cc1`, -4.16%. The value for `COc1ccc(N(C)S(=O)(=O)c2cccc3nsnc23)cc1` was -0.348%; that for `COc1ccc(-c2cn3ccsc3n2)cc1` was 54.1% (active).
